Assay [1] can be described thus: NCI Yeast Anticancer Drug Screen. Data for the rad50 strain (AID 155).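 Note: 0% = growth of vehicle-only cultures of the same strain.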 Conditions: S. cerevisiae rad50 strain growth inhibition; at 50.0 µM; hits give high values. The method, boiled down:
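Growth of the mutant yeast was measured after compound exposure and referenced to vehicle-treated cultures.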

Assay [2] is described as follows: NCI Yeast Anticancer Drug Screen. Data for the mec2-1 strain (AID 157). Particulars: S. cerevisiae mec2-1 strain, at 50.0 µM, hits give high values. In short, it runs like this:
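Cells of the genetically defined mec2-1 yeast strain are incubated with test compound. Inhibition of growth is calculated against vehicle-treated controls.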

Assay [3] can be described thus: NCI Yeast Anticancer Drug Screen. Data for the sgs1 mgt1 strain (AID 161).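 Note: 0% = growth of cultures given vehicle only.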 Conditions: S. cerevisiae sgs1 mgt1 strain, at 50.0 µM, hits give high values. In short, it runs like this:
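Mutant yeast exposed to compound; growth scored against vehicle-only wells.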

A short description of assay [4]: NCI Yeast Anticancer Drug Screen. Data for the cln2 rad14 strain (AID 165).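 Note: 0% = growth equal to vehicle treated cultures.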 Particulars: S. cerevisiae cln2 rad14 strain, at 50.0 µM, hits give high values. The method, boiled down:
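The screen exposed genetically defined yeast (cln2 rad14) to test compounds and scored growth inhibition relative to vehicle-treated controls.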

The nature of assay [5]: NCI Yeast Anticancer Drug Screen. Data for the bub3 strain (AID 167). Conditions: S. cerevisiae bub3 mutant strain, at 50.0 µM, hits give high values. The method, boiled down: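 Whole-cell yeast assay. The mutant strain was incubated with compounds, and growth inhibition was determined by comparison with vehicle-treated cells.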
A short description of assay [6]: NCI Yeast Anticancer Drug Screen. Data for the mlh1 rad18 strain (AID 175). Conditions: S. cerevisiae mlh1 rad18 strain growth inhibition; at 50.0 µM; hits give high values. In short, it runs like this: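 Compound-treated yeast growth, normalised to vehicle controls. Strain bears defined DNA repair mutations.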

About 79,000 compounds went through this panel and 15% of them were active in at least one assay; those are over-represented in the sample as a whole. Values without a mark were called inactive. Active and inactive are the calls of the source. Cut-off read from the data, not from the text of the source: active = growth inhibition above about 70%; inactive = the rest.

Take `O=NN(CCCl)C(=O)NC1CCC(C(=O)O)CC1` (stereo unspecified): the growth inhibition in assay [1] is 29.6%; in assay [2], -2.05%; in assay [3], -6.65%; in assay [4] it was -7.8%; in assay [5] it was -0.75%; in assay [6], 2.4%.
As for `CCN(CC)CCCNc1ccc2nnn3c4ccc(O)cc4c(=O)c1c23`, the growth inhibition is -15.6% in assay [1]; -7.9% in assay [2]; -7.35% in assay [3]; 25.3% in assay [4]; -6.5% in assay [5]; 6.65% in assay [6].
Regarding `CC(C)(C)[N]=[V]([Cl])([Cl])[Cl]`, the growth inhibition in assay [1] is 3.65%; in assay [2] it was -0.65%; in assay [3], -7.3%; in assay [4], -6.35%; in assay [5], -10.6%; in assay [6], -10.1%.
In the case of `CCOC(CNCc1ccncc1)OCC`, the growth inhibition in assay [1] was -19.8%; in assay [2], -20.3%; in assay [3], -26.8%; in assay [4] it was 4.9%; in assay [5], -31%; in assay [6] it was -10.9%.
For the compound `CC(=O)OCc1cc(OC(C)=O)cnc1COC(C)=O`, the growth inhibition in assay [1] is -9.25%; in assay [2] it was -24.6%; in assay [3], -17.4%; in assay [4] it was -19.2%; in assay [5], -7.85%; in assay [6] it was -36.2%.
`CCOC(=O)CCC(NC(=O)c1ccc(NC)c([N+](=O)[O-])c1)C(=O)OCC` (stereo unspecified): the growth inhibition in assay [1] is 58.9%; in assay [2], -1.9%; in assay [3] it was 11.4%; in assay [4], 18.8%; in assay [5] it was 4%; in assay [6], 0.8%.
Consider `CCOC(=O)C(NC(=O)c1cccc(Cl)c1)(Nc1ccc(S(=O)(=O)Nc2cc(C)on2)cc1)C(F)(F)F` (stereo unspecified), for which the growth inhibition in assay [1] is 67.2%; in assay [2], 69.3%; in assay [3], 82.3% (active); in assay [4], 84.7% (active); in assay [5], 79.2% (active); in assay [6] it was 91% (active).
On to `Cc1cccc2nc(-c3ccccc3)ccc12`, for which the growth inhibition was -3.5% in assay [1]; -11.6% in assay [2]; 1.55% in assay [3]; 5.6% in assay [4]; 4.95% in assay [5]; 4% in assay [6].
For the compound `Cc1c2c(n3c(nc4ccccc43)c1C#N)N(c1ccc(Cl)cc1)CC2`, the growth inhibition in assay [1] is 1.1%; in assay [2] it was -1.3%; in assay [3], -10.8%; in assay [4] it was 7.35%; in assay [5], -6.4%; in assay [6], -15.3%.
For `CCN(CC)Cc1cc(Nc2cc(C)nc(/N=C(\N)Nc3cc(Cl)cc(Cl)c3)n2)ccc1O`, the growth inhibition in assay [1] is 95.2% (active); in assay [2], 69.2%; in assay [3], 97.2% (active); in assay [4], 10.2%; in assay [5], 7.95%; in assay [6], 91.1% (active).
Turning to `O=C(OC1COC(OC(=O)c2ccc([N+](=O)[O-])cc2)C(OC(=O)c2ccc([N+](=O)[O-])cc2)C1OC(=O)c1ccc([N+](=O)[O-])cc1)c1ccc([N+](=O)[O-])cc1` (stereo unspecified), the growth inhibition in assay [1] was -6.15%; in assay [2], 1.65%; in assay [3], -9.9%; in assay [4] it was -16.9%; in assay [5] it was -1.3%; in assay [6], 4.3%.
Take `CSC(=N/N=C(\C)c1ccccn1)SC`: the growth inhibition in assay [1] is 0.45%; in assay [2], 6%; in assay [3] it was 5.3%; in assay [4], -46.2%; in assay [5] it was -11.7%; in assay [6], 5.85%.
For the compound `N#CC1(C#N)C(c2ccccc2)C=CC12OCCCO2` (stereo unspecified), the growth inhibition is 10.9% in assay [1]; 6.75% in assay [2]; 3.9% in assay [3]; 32% in assay [4]; -5.3% in assay [5]; 23.2% in assay [6].
For the compound `C=C(C)COC1CCCCO1` (stereo unspecified), the growth inhibition in assay [1] is -3.75%; in assay [2], -15.1%; in assay [3] it was -36.7%; in assay [4], 14.7%; in assay [5], -42.3%; in assay [6], -39.1%.
Regarding `OCCN(CCO)c1cc(/C=C/c2cccc3ccccc23)nc2ccccc12`, the growth inhibition in assay [1] is 56.9%; in assay [2], 11.3%; in assay [3], 39.6%; in assay [4] it was 3.85%; in assay [5], -6.5%; in assay [6], 37.4%.
With `NS(=O)(=O)c1ccc(NC(=O)C2C(=O)N(c3ccc(S(N)(=O)=O)cc3)C(=O)/C2=N/O)cc1` (stereo unspecified), the growth inhibition in assay [1] is 9.55%; in assay [2], 0.25%; in assay [3], 9.8%; in assay [4] it was -26.4%; in assay [5], 2%; in assay [6], 33.1%.
As for `CCN1CCC(CC(c2ccccc2)c2ccccc2)C1` (stereo unspecified), the growth inhibition in assay [1] was 19.4%; in assay [2], -6.75%; in assay [3] it was 34.2%; in assay [4], -4.95%; in assay [5] it was 10.1%; in assay [6], 7%.
As to `O=C(OC1CCCC1)c1ccccc1`, the growth inhibition was 5.3% in assay [1]; 9.9% in assay [2]; -26.1% in assay [3]; -29.1% in assay [4]; -10.2% in assay [5]; -2.2% in assay [6].
On to `CC(=O)NCCO`, for which the growth inhibition is -12.7% in assay [1]; -22.8% in assay [2]; -12.7% in assay [3]; -19.4% in assay [4]; 3.9% in assay [5]; 7.25% in assay [6].
As for `Fc1ccc2nncc(SCc3ccc(Cl)cc3)c2c1`, the growth inhibition in assay [1] was -4.1%; in assay [2], 2.25%; in assay [3], 4%; in assay [4], -22.4%; in assay [5], 4.85%; in assay [6], -0.65%.
Turning to `COc1ccc2c(c1)c(=O)c1ccccc1n2/C=C/C(=O)O`, the growth inhibition is -6% in assay [1]; -14.8% in assay [2]; -8.9% in assay [3]; 3.75% in assay [4]; -3.05% in assay [5]; 2.25% in assay [6].

Values taken from PubChem BioAssay (NCI).
